Only some compounds are listed: those with a hit (about 17% of all), similar ones and a draw of the others.
HT1080NT lethal – kills 2HG-producing HT-1080-NT fibrosarcoma cells; 1.6% of 360,000 active; Potency, µM (series often up to 46.1 µM), without a hit: at the highest dose activity, negative = less viability, most hits filed as cytotoxic; HT-1080-NT fibrosarcoma viability, CellTiter-Glo ATP luminescence, 48 h;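 further: NT is the 2HG producing partner of a matched IDH1 knockdown line; 0% = DMSO-treated cells and -100% = media-only wells without cells; nearly all actives have a fitted effect of over 55% in size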
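Read-out is CellTiter-Glo luminescence after 10 minutes at room temperature, following 48 hours' compound treatment of HT-1080-NT cells (750 cells/well, RPMI, 5% FBS, 37 degrees C).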
TGFb inhibitor – inhibitors of TGF-b signaling; HepG2 CAGA-GFP TGF-b/SMAD3 reporter, GFP fluorescence, 18 h; TGF-beta stimulated, 500 pg/mL final; Potency, µM (highest dose often 46.1 µM), for the others: at the highest dose activity, negative = inhibition, hits mostly inhibitors; 1.2% of 410,000 active; further: on the % scale 0 is the no-effect control and ±100 the full control effect; nearly all actives have a fitted effect of over 65% in size
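GFP signal (ex488/em500-530) from TGF-beta-stimulated HEPG2 CAGA-GFP cells, 500 pg/mL final, 18 h at 37 degrees C in DMEM plus 1% FBS, normalized to unstimulated and DMSO-stimulated controls.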
TDP1 cell CPT – growth inhibition of DT40 Tdp1-/-;hTDP1 cells with camptothecin (screen for TDP1 inhibitors); AID 686979; Potency, µM (top dose mostly 46.2 µM), without a hit: at the top dose activity change, negative = growth inhibition, actives largely listed as inhibitors; chicken DT40 Tdp1-/-;hTDP1 cells + 20 nM CPT, ATP luminescence, 48 h; 12% of 420,000 active; further: on the % scale 0 is the no-effect control and ±100 the full control effect; nearly all actives have a fitted effect of over 55% in size
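Cell growth measured by CellTiter-Glo luminescence after a minimum 48 h, 37 C compound exposure with 20 nM CPT in Tdp1-knockout DT40 cells stably expressing hTDP1, seeded 400/well; qHTS titration format.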
TDP1 cell noCPT – qHTS for Inhibitors of human tyrosyl-DNA phosphodiesterase 1 (TDP1): qHTS in cells in absence of CPT. DT40 Tdp1-/- hTDP1 cells, no CPT, ATP luminescence, 48 h. Potency, µM (titrated, usually from 46.2 µM), without a hit: at the top dose activity change, negative = growth inhibition, hits mostly inhibitors. 15% of 420,000 active. AID 686978, 2013; further: on the % scale 0 is the no-effect control and ±100 the full control effect; nearly all actives have a fitted effect of over 55% in size
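Chicken DT40 Tdp1-/- cells stably complemented with human TDP1 were seeded at 400 cells/well with DMSO in place of 20 nM camptothecin. After compound pinning, cells grew at least 48 hr at 37 °C; viability read by CellTiter-Glo luminescence.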
HepG2 tox – kills HepG2 cells in TGF-b inhibitor counter-screen; HepG2 CAGA-GFP viability, ATP luminescence, 18 h; Potency, µM (titrated, usually from 46.1 µM), for the others: at the top dose activity change, negative = cytotoxicity, hits mostly cytotoxic; 0.76% of 410,000 active; AID 588856
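CellTiter-Glo luminescence gave cytotoxicity after 18 hours at 37 degrees C. The cells were HepG2 CAGA-GFP in 1% FBS DMEM, stimulated with 500 pg/mL TGF-beta after compound addition. %Activity was normalised to no-cell wells (complete cell-killing) and DMSO (no toxicity), and curves were fitted and classified.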
HT1080 IDH1KD tx – toxicity to HT-1080 IDH1 knockdown cells (counter line) | HT-1080 IDH1 knockdown viability, ATP luminescence, 48 h | Potency, µM (top dose mostly 46.1 µM), for inactives: at the highest dose activity, negative = toxicity, usual class: cytotoxic | 2% of 360,000 active | AID 686971;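 further: 0% = DMSO wells and -100% = cell-free medium wells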
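CellTiter-Glo luminescence after 48 h compound exposure at 37 degrees C of IDH1-knockdown HT-1080 cells in 5% FBS RPMI. %Activity scaled between DMSO wells and cell-free media wells, with curves fitted and assigned curve classes.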
Active calls of the source: *; ? = inconclusive; / = no result given; ! = repeats disagree; [ ] = dose if it differs, or a comment. The call rests on the fitted dose curve; in most records, active means well fitted curve in the direction sought with a large enough effect; inconclusive means small, poorly fitted or top-dose-only effect, or another doubt; inactive means no such curve, though single readings can be large; an effect the other way counts as inactive or inconclusive. Potency means the concentration at half of the fitted maximal effect.

SMILES	HT1080NT lethal	TGFb inhibitor	TDP1 cell CPT	TDP1 cell noCPT	HepG2 tox	HT1080 IDH1KD tx
Clc1ccc2c(c1)-c1ccccc1C1=NCCN12	?	?	-105%	1.6µM*	-3%	18µM*
COc1cc([N+](=O)[O-])cc(/C=N/NC(=O)c2ccc(NC(=O)c3ccc(C)cc3)cc2)c1O	?	?	2.9µM*	4.1µM*	-72%	?
CCOc1ccccc1NC(=O)NCc1ccccn1	10%	-9%	-14%	1%	-4%	15%
CC(C)c1ccc2c(c1)NC(c1ccc(F)cc1)=NC(c1cccs1)=N2	/	?	?	?	-35%	/
Cc1noc(C)c1C(=O)N1CCCC(C(=O)c2ccc(Cl)cc2)C1 (stereo unspecified)	22%	3%	-18%	?	-5%	13%
CCCCCCc1cc2cc(C(=O)Nc3ccccc3)c(=O)oc2cc1O	?	?	3.3µM*	3.7µM*	-6%	?
FC(F)(F)c1cc(-c2ccccc2)nc(N2CCCCC2)n1	-1%	?	-92%	-27%	-7%	-3%[9.24 µM]
O=C(N/N=C/c1ccc(OC(=O)c2ccccc2)cc1)c1cccc(O)c1	-16%	4%	?	16µM*	-32%	0%
Cc1cnc(SCc2ccccn2)nc1C1CCCN(Cc2ccsc2)C1 (stereo unspecified)	/	/	15µM*	15µM*	/	/
CC(C)c1cc(-c2cc(C(=O)Nc3ccccc3)on2)nc(NC2CCCC2)n1	11%	-25%	26µM*	?	0%	-1%
C[C@]12CCC(=O)C=C1CC[C@@H]1[C@@H]2[C@@H](O)C[C@]2(C=O)[C@@H](C(=O)CO)CC[C@@H]12	12%	18%	-3%	-8%	-2%	0%
O=C(Nc1cccc(C(F)(F)F)c1)c1ccc(-c2ccc(F)c(F)c2)c2ccoc12	?	13%	?	?	-5%	26%
CCOC(=O)c1sc(NC(=O)C(C)C)c(C#N)c1C	-2%	-1%	?	?	-1%	-6%
COc1ccccc1CCN=C(N)NS(=O)(=O)c1cc(F)ccc1F	-9%	0%	?	-16%	-3%	0%
CCOC(=O)c1cnc2ccc(OC)cc2c1Nc1ccc2c(c1)OCCO2	?	4%	?	18µM*	-22%	?
Nc1cc(Cl)ccc1Oc1ccccc1	0%	-2%	-16%	-23%	-15%	-9%
COc1ccc(NC(=O)C(c2ccc(OC)cc2)n2c(=O)c(-c3cc4ccccc4[nH]3)nc3ccccc32)cc1 (stereo unspecified)	?	/	16µM*	13µM*	/	-22%
c1ccc(-c2nc3cnccn3c2Nc2ccc3c(c2)OCCO3)cc1	-2%	-3%	?	?	-21%	-10%
O=C(NCc1ccccc1)c1cc(C2CCCN(C(=O)C3CCCCC3)C2)on1 (stereo unspecified)	24%	9%	23µM*	?	-5%	27%
CS(=O)(=O)N1CCCC(C(=O)Nc2ccccc2)C1 (stereo unspecified)	-1%	14%	-8%	-14%	-4%	-10%
O=C(N/N=C/c1cccnc1)/C(=C\c1cccs1)NC(=O)c1ccccc1	6%	0%	-3%	-20%	-3%	-1%
Cc1cc2c(C)nc3ccccc3c2o1	4%	-10%	6%	-3%	7%	10%
Cc1ccsc1/C=N/n1c(-c2ccncc2)n[nH]c1=S	-1%	9%	?	-14%	-9%	2%
O=C(Cn1ncc2c([nH]c3ccccc32)c1=O)NCCCN1CCN(c2ccccc2)CC1	-19%	?	?	?	2%	-7%
CSc1nc2ccc(NC(=O)c3ccccn3)cc2s1	15µM*	-20%	6%	?	-25%	12µM*
SMILES	HT1080NT lethal	TGFb inhibitor	TDP1 cell CPT	TDP1 cell noCPT	HepG2 tox	HT1080 IDH1KD tx
COc1ccccc1NC(=O)Cn1c(=O)n(CC2CCC(C(=O)NCCc3ccccc3)CC2)c(=O)c2ccccc21 (stereo unspecified)	/	-25%	18µM*	?	-2%	/
C[C@H](CO)N1C[C@H](C)[C@@H](CN(C)S(=O)(=O)c2ccc(F)cc2)OCc2cn(nn2)CCCC1=O	4%	1%	-11%	2%	8%	12%
COc1ccc(CNC(=O)C2CCN(S(=O)(=O)c3ccc4c(c3)C(C)(C)C(=O)N4C)CC2)cc1	1%	-28%	-16%	?	5%	-1%
CCCN1CCc2c(sc(NC(=O)c3ccc(S(=O)(=O)N(C)c4ccccc4)cc3)c2C(N)=O)C1	-24%	11%	21µM*	?	-36%	?
CCn1cc(C(=O)N[C@H](C(=O)NCCO)C(C)C)c(=O)c2cc3c(cc21)OCO3	0%	35%	2%	0%	2%	-3%
CCCCOc1ccc(-c2n[nH]c(=S)n2Cc2ccccc2)cc1	?	0%	?	26µM*	-36%	-5%
Clc1ccc(-c2cc3ccccc3nc2N2CCCC2)cc1	-7%	6%	?	18µM*	-1%	-4%
CCCN1CCC(=NNc2ccc(S(=O)(=O)N(CC)CC)cc2[N+](=O)[O-])CC1	8.2µM*	?	2.1µM*	2.6µM*	-8%	5.8µM*
COc1ccc(OC)c(NC(=O)CC2C(=O)NCCN2C(=O)c2ccccc2)c1 (stereo unspecified)	2%	-2%	0%	-23%	6%	10%
COc1ccc(N2CCN(C(=O)c3ccc(Oc4ccc(C(F)(F)F)cn4)cc3)CC2)cc1	6%	11%	?	23µM*	-31%	-16%
Cc1ccc(NC(=O)Cn2c(-c3nonc3N)nc3ccccc32)cc1C	/	12%	?	?	-4%	/
COc1cc2c(cc1OC)C(C)N(C(=O)Nc1ccc(F)cc1)CC2 (stereo unspecified)	?	5%	13µM*	7.3µM*	0%	?

Screening results deposited in PubChem by National Center for Advancing Translational Sciences (NCATS).
